{"source": "PubChem BioAssay (NCI)", "test_in_all_cases": "NCI-60 one-dose screen, 48 h (100 = growth as untreated, 0 = no growth, -100 = all killed)", "settings_in_all_cases": "10 µM unless noted", "key": {"HT29 colon": {"system": "HT29 colon"}, "SNB-75 CNS": {"system": "SNB-75 CNS"}, "SNB-19 CNS": {"system": "SNB-19 CNS"}, "U251 CNS": {"system": "U251 CNS"}, "PC-3 prostate": {"system": "PC-3 prostate"}, "SK-MEL-5 melanoma": {"system": "SK-MEL-5 melanoma"}, "UACC-62 melanoma": {"system": "UACC-62 melanoma"}, "LOX IMVI melanoma": {"system": "LOX IMVI melanoma"}, "SK-MEL-28 melanoma": {"system": "SK-MEL-28 melanoma"}, "SK-MEL-2 melanoma": {"system": "SK-MEL-2 melanoma"}, "EKVX NSCLC": {"system": "EKVX NSCLC"}, "SN12C renal": {"system": "SN12C renal"}, "UO-31 renal": {"system": "UO-31 renal"}, "TK-10 renal": {"system": "TK-10 renal"}, "ACHN renal": {"system": "ACHN renal"}, "CAKI-1 renal": {"system": "CAKI-1 renal"}, "A498 renal": {"system": "A498 renal"}, "CCRF-CEM leukemia": {"system": "CCRF-CEM leukemia"}, "MOLT-4 leukemia": {"system": "MOLT-4 leukemia"}}, "note": "About 83,000 compounds went through this panel and 20% of them were active in at least one assay; those are over-represented in the sample as a whole.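 Single-concentration screen, 48 h exposure, 96-well plates. Endpoint: percent growth. Below 10 = active.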 The source made the active and inactive calls."}
{"molecule": "CO[C@H]1CC(c2ccc[nH]2)=N[C@]12O[C@@H](C)C[C@@H]1CCCCCCCc3ccc([nH]3)[C@H]12", "values": [{"measurement": "growth", "setting": "HT29 colon", "result": "12.3% (inactive)"}, {"measurement": "growth", "setting": "SNB-75 CNS", "result": "3.5% (active)"}, {"measurement": "growth", "setting": "SNB-19 CNS", "result": "55.4% (inactive)"}, {"measurement": "growth", "setting": "U251 CNS", "result": "19.7% (inactive)"}, {"measurement": "growth", "setting": "PC-3 prostate", "result": "42.2% (inactive)"}, {"measurement": "growth", "setting": "SK-MEL-5 melanoma", "result": "-38.4% (active)"}, {"measurement": "growth", "setting": "UACC-62 melanoma", "result": "-47.8% (active)"}, {"measurement": "growth", "setting": "LOX IMVI melanoma", "result": "-45.1% (active)"}, {"measurement": "growth", "setting": "SK-MEL-28 melanoma", "result": "38.6% (inactive)"}, {"measurement": "growth", "setting": "SK-MEL-2 melanoma", "result": "-16.2% (active)"}, {"measurement": "growth", "setting": "EKVX NSCLC", "result": "29.4% (inactive)"}, {"measurement": "growth", "setting": "SN12C renal", "result": "33.6% (inactive)"}, {"measurement": "growth", "setting": "UO-31 renal", "result": "-15.6% (active)"}, {"measurement": "growth", "setting": "TK-10 renal", "result": "15% (inactive)"}, {"measurement": "growth", "setting": "ACHN renal", "result": "8.05% (active)"}, {"measurement": "growth", "setting": "CAKI-1 renal", "result": "9.32% (active)"}, {"measurement": "growth", "setting": "A498 renal", "result": "57.4% (inactive)"}, {"measurement": "growth", "setting": "CCRF-CEM leukemia", "result": "22.7% (inactive)"}, {"measurement": "growth", "setting": "MOLT-4 leukemia", "result": "20.6% (inactive)"}]}
{"molecule": "CCC(=C(c1ccc(OCCN(CC)CC)cc1)c1ccc(OCCN(CC)CC)cc1)c1ccc(Cl)cc1", "values": [{"measurement": "growth", "setting": "HT29 colon", "result": "-68% (active)"}, {"measurement": "growth", "setting": "SNB-75 CNS", "result": "-73.6% (active)"}, {"measurement": "growth", "setting": "SNB-19 CNS", "result": "-56.1% (active)"}, {"measurement": "growth", "setting": "U251 CNS", "result": "-87.8% (active)"}, {"measurement": "growth", "setting": "PC-3 prostate", "result": "-50.7% (active)"}, {"measurement": "growth", "setting": "SK-MEL-5 melanoma", "result": "-98.2% (active)"}, {"measurement": "growth", "setting": "UACC-62 melanoma", "result": "-68.3% (active)"}, {"measurement": "growth", "setting": "LOX IMVI melanoma", "result": "-87% (active)"}, {"measurement": "growth", "setting": "SK-MEL-28 melanoma", "result": "-86.9% (active)"}, {"measurement": "growth", "setting": "SK-MEL-2 melanoma", "result": "-44.9% (active)"}, {"measurement": "growth", "setting": "EKVX NSCLC", "result": "77.1% (inactive)"}, {"measurement": "growth", "setting": "SN12C renal", "result": "-77% (active)"}, {"measurement": "growth", "setting": "UO-31 renal", "result": "-81.2% (active)"}, {"measurement": "growth", "setting": "TK-10 renal", "result": "-79.3% (active)"}, {"measurement": "growth", "setting": "ACHN renal", "result": "-90.2% (active)"}, {"measurement": "growth", "setting": "CAKI-1 renal", "result": "-89.4% (active)"}, {"measurement": "growth", "setting": "A498 renal", "result": "43.3% (inactive)"}, {"measurement": "growth", "setting": "CCRF-CEM leukemia", "result": "-65.3% (active)"}, {"measurement": "growth", "setting": "MOLT-4 leukemia", "result": "-60.1% (active)"}]}
{"molecule": "Cc1ccc(Nc2nc(N)nc(N)c2N=O)cc1Cl", "values": [{"measurement": "growth", "setting": "HT29 colon", "result": "64.3% (inactive)"}, {"measurement": "growth", "setting": "SNB-75 CNS", "result": "49.5% (inactive)"}, {"measurement": "growth", "setting": "SNB-19 CNS", "result": "97.5% (inactive)"}, {"measurement": "growth", "setting": "U251 CNS", "result": "87% (inactive)"}, {"measurement": "growth", "setting": "PC-3 prostate", "result": "70.8% (inactive)"}, {"measurement": "growth", "setting": "SK-MEL-5 melanoma", "result": "93.5% (inactive)"}, {"measurement": "growth", "setting": "UACC-62 melanoma", "result": "84.6% (inactive)"}, {"measurement": "growth", "setting": "LOX IMVI melanoma", "result": "65.4% (inactive)"}, {"measurement": "growth", "setting": "SK-MEL-28 melanoma", "result": "93.5% (inactive)"}, {"measurement": "growth", "setting": "SK-MEL-2 melanoma", "result": "85.8% (inactive)"}, {"measurement": "growth", "setting": "EKVX NSCLC", "result": "81.5% (inactive)"}, {"measurement": "growth", "setting": "SN12C renal", "result": "90% (inactive)"}, {"measurement": "growth", "setting": "UO-31 renal", "result": "56.5% (inactive)"}, {"measurement": "growth", "setting": "TK-10 renal", "result": "96.2% (inactive)"}, {"measurement": "growth", "setting": "ACHN renal", "result": "72.2% (inactive)"}, {"measurement": "growth", "setting": "CAKI-1 renal", "result": "82.2% (inactive)"}, {"measurement": "growth", "setting": "A498 renal", "result": "119% (inactive)"}, {"measurement": "growth", "setting": "CCRF-CEM leukemia", "result": "89.8% (inactive)"}, {"measurement": "growth", "setting": "MOLT-4 leukemia", "result": "68.7% (inactive)"}]}
{"molecule": "CN1CCN(Cc2ccc(NC(=O)c3cncc(C#Cc4c(N)ncc5ccccc45)c3)cc2C(F)(F)F)CC1", "values": [{"measurement": "growth", "setting": "HT29 colon", "result": "-70.1% (active)"}, {"measurement": "growth", "setting": "SNB-75 CNS", "result": "-94.4% (active)"}, {"measurement": "growth", "setting": "SNB-19 CNS", "result": "-82% (active)"}, {"measurement": "growth", "setting": "U251 CNS", "result": "-98.7% (active)"}, {"measurement": "growth", "setting": "PC-3 prostate", "result": "-57.8% (active)"}, {"measurement": "growth", "setting": "SK-MEL-5 melanoma", "result": "-91.9% (active)"}, {"measurement": "growth", "setting": "UACC-62 melanoma", "result": "-93.8% (active)"}, {"measurement": "growth", "setting": "LOX IMVI melanoma", "result": "-94.3% (active)"}, {"measurement": "growth", "setting": "SK-MEL-28 melanoma", "result": "-83.2% (active)"}, {"measurement": "growth", "setting": "SK-MEL-2 melanoma", "result": "-79.2% (active)"}, {"measurement": "growth", "setting": "EKVX NSCLC", "result": "-34.8% (active)"}, {"measurement": "growth", "setting": "UO-31 renal", "result": "-78.8% (active)"}, {"measurement": "growth", "setting": "TK-10 renal", "result": "-97.6% (active)"}, {"measurement": "growth", "setting": "ACHN renal", "result": "-91.5% (active)"}, {"measurement": "growth", "setting": "CAKI-1 renal", "result": "-66.2% (active)"}, {"measurement": "growth", "setting": "A498 renal", "result": "-63.2% (active)"}, {"measurement": "growth", "setting": "CCRF-CEM leukemia", "result": "-7.03% (active)"}, {"measurement": "growth", "setting": "MOLT-4 leukemia", "result": "-41.3% (active)"}]}
